Compound activity: PubChem BioAssay, National Center for Advancing Translational Sciences (NCATS)
Hits are enriched below; roughly 18% of the tested compounds scored in any of these assays.
TGFb SMAD3 inh – blocks TGF-b signaling | HepG2 CAGA-GFP TGF-b/SMAD3 reporter, GFP fluorescence, 18 h; TGF-beta stimulated, 500 pg/mL final | hit rate 1.2% among 410,000 | Potency, µM (titrated, usually from 46.1 µM), for inactives: top-dose activity, negative = inhibition, actives largely listed as inhibitors; note: potency is the fitted concentration of half-maximal effect; % is set by controls: 0 for no effect and ±100 for the full control effect; nearly all actives have a fitted effect of over 65% in size
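HEPG2 CAGA-GFP cells (1000/well, DMEM with 1% FBS) were pre-incubated 2 h at 37 degrees C, given compound by pin tool, then stimulated with TGF-beta at 500 pg/mL final for 18 h before per-cell GFP fluorescence imaging.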
DT40 TDP1 CPT – growth inhibition of DT40 Tdp1-/-;hTDP1 cells with camptothecin (screen for TDP1 inhibitors). Potency, µM (doses to about 46.2 µM), without a hit: top-dose activity change, negative = growth inhibition, hits mostly inhibitors. chicken DT40 Tdp1-/-;hTDP1 cells + 20 nM CPT, ATP luminescence, 48 h. hit rate 12% among 420,000; note: potency is the fitted concentration of half-maximal effect; % is set by controls: 0 for no effect and ±100 for the full control effect; nearly all actives have a fitted effect of over 55% in size
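Chicken DT40 Tdp1-/- cells complemented with human TDP1, 400 cells/well, exposed to compounds plus 20 nM camptothecin for at least 48 h at 37 C; viability read as ATP content by CellTiter-Glo luminescence.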
TDP1 cell noCPT – qHTS for Inhibitors of human tyrosyl-DNA phosphodiesterase 1 (TDP1): qHTS in cells in absence of CPT; hit rate 15% among 420,000; Potency, µM (highest dose often 46.2 µM), for the others: at the top dose activity change, negative = growth inhibition, most hits filed as inhibitors; AID 686978, 2013; DT40 Tdp1-/- hTDP1 cells, no CPT, ATP luminescence, 48 h; note: potency is the fitted concentration of half-maximal effect; % is set by controls: 0 for no effect and ±100 for the full control effect; nearly all actives have a fitted effect of over 55% in size
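Chicken DT40 Tdp1-/- cells complemented with human TDP1, screened without camptothecin (DMSO vehicle only), 400 cells/well. Compounds pin-transferred, cells incubated at 37 °C for at least 48 hr. Growth read as ATP-dependent luminescence (CellTiter-Glo, 30 min at RT).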
IL-1B inflam inh – blocks inflammasome-driven IL-1 beta release; THP-1 LPS/ATP IL-1B secretion, AlphaLISA, 16 h; stronger effect = lower value; activity change, % at 57.5 µM; hit rate 4.7% among 360,000; in the data active = activity change below about -50%; inconclusive = mostly about -30% to -49%; note: % is set by controls: 0 for no effect and ±100 for the full control effect
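THP-1 cells pretreated 1 hr with compounds (up to 57.5 uM final), then stimulated with LPS (250 ng/mL final) plus ATP (1.25 mM final); secreted IL-1B measured by AlphaLISA after 16 hr, decreased signal indicating inhibition.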
HepG2 tox – kills HepG2 cells in TGF-b inhibitor counter-screen; hit rate 0.76% among 410,000; HepG2 CAGA-GFP viability, ATP luminescence, 18 h; Potency, µM (top dose mostly 46.1 µM), inactives show at the top dose activity change, negative = cytotoxicity, hits mostly cytotoxic; note: potency is the fitted concentration of half-maximal effect
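CellTiter-Glo luminescence gave cytotoxicity after 18 hours at 37 degrees C. The cells were HepG2 CAGA-GFP in 1% FBS DMEM, stimulated with 500 pg/mL TGF-beta after compound addition. %Activity was normalised to no-cell wells (complete cell-killing) and DMSO (no toxicity), and curves were fitted and classified.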
TDP1 block – TDP1 (human) enzyme inhibition. Q9NUW8. Potency, µM (series often up to 130 µM), inactives show at the top dose activity change, negative = inhibition, usual class: inhibitors. recombinant TDP1, AlphaScreen DNA substrate cleavage. hit rate 0.28% among 350,000. AID 485290; note: potency is the fitted concentration of half-maximal effect; % is set by controls: 0 for no effect and ±100 for the full control effect; nearly all actives have a fitted effect of over 40% in size
Target sequence (Q9NUW8 whole entry, looked up): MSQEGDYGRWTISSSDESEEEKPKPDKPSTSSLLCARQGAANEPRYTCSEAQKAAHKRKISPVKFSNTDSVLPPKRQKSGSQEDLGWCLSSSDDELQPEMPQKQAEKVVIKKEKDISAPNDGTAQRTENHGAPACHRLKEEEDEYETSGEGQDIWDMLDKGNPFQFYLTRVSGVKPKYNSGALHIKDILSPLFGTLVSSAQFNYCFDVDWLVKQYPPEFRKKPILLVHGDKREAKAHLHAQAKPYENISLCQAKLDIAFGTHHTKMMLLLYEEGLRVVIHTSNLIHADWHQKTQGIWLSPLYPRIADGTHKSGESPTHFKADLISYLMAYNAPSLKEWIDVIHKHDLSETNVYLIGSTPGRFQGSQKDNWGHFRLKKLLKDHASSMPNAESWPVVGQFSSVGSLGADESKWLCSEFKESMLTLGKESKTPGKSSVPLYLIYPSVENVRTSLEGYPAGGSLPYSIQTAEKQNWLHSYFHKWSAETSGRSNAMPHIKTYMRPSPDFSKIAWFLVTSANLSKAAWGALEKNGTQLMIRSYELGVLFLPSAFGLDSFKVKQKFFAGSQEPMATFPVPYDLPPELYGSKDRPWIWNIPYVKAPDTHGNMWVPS
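E. coli-derived human Tdp1, 1 nM final. Cpd preinc 15 min RT; substrate 15 nM final, 5 min RT; AS bead mix 10 ug/ml final, 10 min RT. Signal loss = tyrosine-FITC cleavage. No-enzyme wells = max signal.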
Numbers without * were called inactive; ? = inconclusive; . = no result given; ! = not active in a repeat; [ ] = another dose, or the depositor's remark. Unless noted, calls come from the whole dose curve; as a rule, active = well fitted curve in the direction sought with a large enough effect; inconclusive = small, poorly fitted or top-dose-only effect, or another doubt; inactive = no such curve, though single readings can be large; an effect the other way counts as inactive or inconclusive.

SMILES	TGFb SMAD3 inh	DT40 TDP1 CPT	TDP1 cell noCPT	IL-1B inflam inh	HepG2 tox	TDP1 block
CCOC(=O)c1c(NC(=O)CSc2c[nH]c3ccccc23)sc2c1CCCC2	?	?	?	-10.3	-52.8%	2.6%
COc1cc(NC(=O)N2CCNC2=O)cc(C(=O)Nc2cccc(C(F)(F)F)c2)c1	?	3.66µM*	4.11µM*	38.3	-17.7%	5.9%
COc1ccc(NC(=O)CSc2nc3ccsc3c(=O)n2CCC(=O)O)c(OC)c1	8.1%	-0.3%	22.1%	30.7	-2.2%	4.6%
CCc1ccc(OCC(=O)N(Cc2ccco2)Cc2ccco2)cc1	-23.3%	?	20.6µM*	.	-8.9%	7.0%
Cc1ccccc1NC(=O)CN1C(=O)N/C(=C\c2ccc(N3CCOCC3)c(F)c2)C1=O	?	-4.6%	2.5%	18.3	-20.4%	-5.1%
COc1ccccc1N1CCN(c2ncc3c(n2)CCN(Cc2ccccc2C)C3)CC1	?	-12.3%	5.3%	.	2.2%	8.8%
COc1ccc(N(CC(=O)NCc2ccncc2)S(=O)(=O)c2ccccc2[N+](=O)[O-])c(OC)c1	-0.1%	-1.8%	1.0%	18.8	0.4%	2.4%
CC(NC(=O)c1ccc2c(c1)CCN2S(=O)(=O)c1ccc(Cl)cc1)c1ccccc1 (stereo unspecified)	-16.0%	11.6µM*	?	.	-3.9%	0.0%
COC(=O)c1ccc2c(c1)N(Cc1nc(-c3ccc(Cl)cc3)oc1C)C(=O)C1CCCN21 (stereo unspecified)	-7.2%	20.6µM*	?	20.2	-20.8%	.
Cc1ccc(C)c(Cn2c3ccccc3c3cnn(CC(=O)NCCCc4ccccc4)c(=O)c32)c1	3.7%	?	9.2µM*	.	-3.8%	-2.5%
Cc1ccc([N+](=O)[O-])cc1NC(=O)c1ccc(C(C)(C)C)cc1	-26.9%	?	13µM*	?	-38.4%	7.5%
Cc1ccccc1-c1nc(CNC(=O)Nc2ccccc2)c(C)o1	0.9%	-21.4%	-5.9%	.	-15.7%	8.8%
COC(=O)c1cc(C(=O)OCC(=O)N(C)c2ccccc2)cc([N+](=O)[O-])c1	?	13.2%	1.5%	4.2	-5.0%	0.4%
COc1ccc2c(c1)CCc1c-2n[nH]c1C(=O)NCCC(C)C	-12.7%	?	?	-60.3*	-26.2%	.
Cc1cc(C)c(C#N)c(SCC(=O)C(C)(C)C)n1	-6.8%	-1.3%	-9.5%	19.3	6.3%	4.0%
COc1cccc(NC(=O)CSCn2nnc3c(=O)[nH]c(Cc4ccc(F)cc4)nc32)c1	2.6%	-21.6%	4.11µM*	.	0.7%	4.9%
CC(C)(C)OC(=O)N1CCN(c2ccc(NC(=O)Cn3nnc(-c4ccccc4)n3)cc2)CC1	0.0%	?	23.1µM*	-9.5	-38.5%	7.2%
O=C(NCC(c1ccco1)N1CCCCC1)C(c1ccccc1)c1ccccc1 (stereo unspecified)	-0.1%	16.4µM*	?	?	-22.7%	7.4%
CN(C)CCN(C)c1cc2c(c3c1ccn3C)C1CCC2O1 (stereo unspecified)	-20.5%	?	?	-3.5	-13.2%	.
COc1cccc(CNC(=O)CCCn2c(=O)c3cccn3c3ccc(F)cc32)c1OC	-27.6%	11.6µM*	8.2µM*	.	-30.7%	-2.6%
CC(C)NC(=O)Nc1ccc2c(c1)C(=O)N([C@H](C)CO)C[C@H](C)[C@@H](CN(C)S(=O)(=O)c1ccccc1)O2	8.1%	-9.1%	-5.0%	10.8	13.4%	0.8%
CCNC(=O)NC(=O)C(C)OC(=O)C1CCN(S(=O)(=O)c2ccc(C)c(C)c2)CC1 (stereo unspecified)	-23.5%	-10.8%	-24.5%	6.9	5.9%	-1.1%
COc1ccc(C2CCCN2C(=S)Nc2ccc(C)c(C)c2)cc1OC (stereo unspecified)	-10.5%	9.4%	?	-17.9	7.4%	0.0%
CC(=O)c1nn(-c2cccc(C)c2)cc1C(=O)c1cccc(Br)c1	-6.2%	-15.0%	-20.7%	31.7	10.8%	.
COc1ccc(/C=N/Nc2nc(-c3cccnc3)nc3ccccc23)cc1OC	-7.1%	16.4µM*	3.66µM*	-51.7*	-11.9%	7.1%
CCC(O)c1cnc(OCc2ccccc2)nc1OCc1ccccc1 (stereo unspecified)	?	?	18.4µM*	0.0	14.1µM*	.
O=C(N/N=C/C=C/c1ccco1)c1cnccn1	6.6%	-9.3%	-19.6%	-4.9	-8.6%	2.9%
